TDP1 block: qHTS Assay for Inhibitors of Tyrosyl-DNA Phosphodiesterase (TDP1); 350,000 tested, 0.28% active; recombinant TDP1, AlphaScreen DNA substrate cleavage; Potency, µM (top dose mostly 130 µM), usual class: inhibitors; also: nearly all actives have a fitted effect of over 40% in size
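Enzyme-compound mixtures sat 15 min at room temperature, followed by a 5 min reaction with 15 nM final substrate and 10 min with AlphaScreen beads. Recombinant human Tdp1 was used at 1 nM final.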
APE1 inh: qHTS Assay for Inhibitors of the Human Apurinic/apyrimidinic Endonuclease 1 (APE1). DNA repair nuclease/redox regulator APEX1 (Homo sapiens), P27695. recombinant APE1, TAMRA/BHQ-2 abasic DNA cleavage fluorescence. Potency, µM (titrated, usually from 65.8 µM), actives largely listed as inhibitors. 350,000 tested, 0.35% active; also: nearly all actives have a fitted effect of over 55% in size
Target sequence (P27695 whole entry, looked up): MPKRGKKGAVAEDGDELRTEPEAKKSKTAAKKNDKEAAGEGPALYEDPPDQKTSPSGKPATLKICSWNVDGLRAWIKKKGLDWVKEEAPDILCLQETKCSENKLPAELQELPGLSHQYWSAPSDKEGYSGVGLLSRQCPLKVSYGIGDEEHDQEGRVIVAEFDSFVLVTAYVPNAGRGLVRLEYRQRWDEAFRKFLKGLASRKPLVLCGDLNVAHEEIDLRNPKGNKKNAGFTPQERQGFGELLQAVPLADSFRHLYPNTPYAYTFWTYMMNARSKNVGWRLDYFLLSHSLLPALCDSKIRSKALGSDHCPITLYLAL
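Incision of a quenched TAMRA/BHQ-2 THF abasic-site duplex (50 nM) by 0.75 nM APE1, after 15 min compound preincubation, measured as fluorescence increase over three 60 s reads. Values normalized to buffer, DMSO and NSC13755 control wells.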
BLM inh: qHTS Assay for Inhibitors of Bloom's syndrome helicase (BLM). RecQ-like DNA helicase BLM (Homo sapiens), P54132. recombinant BLM DNA unwinding, fluorescence dequenching. Potency, µM (titrated, usually from 56.1 µM), usual class: inhibitors. 350,000 tested, 0.2% active; also: nearly all actives have a fitted effect of over 35% in size
RECQ1 helicase: qHTS Assay for Inhibitors of RecQ-Like Dna Helicase 1 (RECQ1); ATP-dependent DNA helicase Q1 (Homo sapiens), P46063; RECQ1 DNA unwinding, red fluorescence kinetic read; Potency, µM (series often up to 57.3 µM), usual class: inhibitors; 240,000 tested, 0.54% active; AID 2549, 2010; also: nearly all actives have a fitted effect of over 30% in size
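RECQ1T1 50 nM; forked duplex (20 bp + 30-nt ss tails) 200 nM, ATP 2 mM final; pH 8.0, 2 mM MgCl2, 2.5 ug/ml poly(dI-dC); 15 min compound preincubation; discontinuous kinetic read over 2 h at RT.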
FEN1 inh-1: qHTS Assay for the Inhibitors of Human Flap endonuclease 1 (FEN1); P39748; Recombinant FEN1 flap cleavage, fluorescence, 15 min; Potency, µM (highest dose often 114 µM), most hits filed as inhibitors; 390,000 tested, 0.35% active; AID 588795, 2011; also: nearly all actives have a fitted effect of over 65% in size
Target sequence (P39748 whole entry, looked up): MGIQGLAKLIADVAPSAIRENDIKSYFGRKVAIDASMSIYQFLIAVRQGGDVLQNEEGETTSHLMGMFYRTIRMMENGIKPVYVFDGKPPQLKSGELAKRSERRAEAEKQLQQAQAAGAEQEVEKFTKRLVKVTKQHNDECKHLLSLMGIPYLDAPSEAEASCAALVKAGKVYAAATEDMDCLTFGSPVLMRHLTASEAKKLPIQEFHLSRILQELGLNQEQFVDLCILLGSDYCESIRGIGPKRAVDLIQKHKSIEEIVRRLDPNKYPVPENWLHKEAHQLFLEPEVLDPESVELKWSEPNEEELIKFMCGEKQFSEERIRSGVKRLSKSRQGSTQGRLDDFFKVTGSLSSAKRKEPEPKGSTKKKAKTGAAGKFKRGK
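Reaction started by adding substrate (50 nM final) to 10 nM enzyme after 15 min room-temperature compound preincubation. Reads at 0 and 15 min, with data normalized and fitted to a four-parameter Hill equation.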
FEN1 inh-2: qHTS Assay for the Inhibitors of FEN1: Confirmatory Assay for Cherry-picked Compounds | shares compounds with FEN1 inh-1 | FEN1 flap cleavage, TAMRA/BHQ2 fluorogenic DNA substrate | Potency, µM, most hits filed as inhibitors | 880 tested, 79% active; also: nearly all actives have a fitted effect of over 60% in size
Numbers stand for hits; 0 = inactive; ? = inconclusive; - = not tested or not shown; [ ] = dose if it differs, or a comment. Compounds with a hit are over-represented: about 0.92% of the library has one in this group of screens. Calls follow the shape of the dose curve; as a rule, active = well fitted curve in the direction sought with a large enough effect; inconclusive = small, poorly fitted or top-dose-only effect, or another doubt; inactive = no such curve, though single readings can be large; an effect the other way counts as inactive or inconclusive.

SMILES	TDP1 block	APE1 inh	BLM inh	RECQ1 helicase	FEN1 inh-1	FEN1 inh-2
C=CCOCC/C=C1/c2ccccc2C(OC)C1C (configuration not stated)	0[21 µM]	?	0[12.4 µM]	0[11.5 µM]	-	-
Cc1cc(/C=C2\Sc3ccccc3N2C)cc(C)[n+]1CC1CCCO1 (configuration not stated)	0	?	0	?	50µM	34
CC(=O)OCC(NC(=O)C(COCc1ccccc1)NC(=O)OC(C)(C)C)C1OC(n2cc(C)c(=O)[nH]c2=O)C(OC(C)=O)C1OC(C)=O (configuration not stated)	0	0	0	0	0	-
COc1cc(-c2cc(=O)c3c(O)c(OC)c(OC)c(O)c3o2)ccc1O	0	?	0	13µM	?	34
CCOC(=O)c1nn(-c2ccc(OC)cc2)c(=O)c2c(NC(=O)Cc3ccccc3)scc12	0	-	-	-	-	-
O=C(O)c1ccccc1-c1c2cc(I)c(=O)c(I)c-2oc2c(I)c(O)c(I)cc12	0	25µM	28µM	22µM	40µM	38
Cc1c2ccncc2cc2c1[nH]c1ccccc12	-	-	-	-	18µM	17
CCc1c(C)sc2c1CCN(C(=O)Nc1ccc(F)c(Cl)c1)C2c1ccc(F)cc1 (configuration not stated)	0	-	0	-	0	-
CCOC(=O)c1c(CSc2ccccc2)n(C)c2cc(Br)c(OCC(O)CNC(CO)(CO)CO)cc12 (configuration not stated)	0	?	0	0	45µM	43
Cc1cc2cc(C(c3nnnn3Cc3ccco3)N3CCCCC3)c(=O)[nH]c2cc1C (configuration not stated)	0	0	0	0	0	-
O=C1C(=C2CCCCC2)SC(=S)N1Cc1ccco1	0	0	0	0	0	-
O=C(c1ncc[nH]1)c1ccco1	0	0	0	0	0	-
O=C(NC(c1ccco1)c1cc(Cl)c2cccnc2c1O)c1ccsc1 (configuration not stated)	-	-	-	-	-	?
CC1CCC(C(C)C)C(P(=O)(c2ccccc2)c2ccccc2)C1 (configuration not stated)	0	0	0	0	-	-
C/C(Cl)=C/CCl	0	0	-	0	-	-
O=C1c2ccccc2C(=O)c2c(NCc3cccnc3)cccc21	0	0	0	0	0	-
COc1cccc(NC(=O)Cn2cc(C(=O)c3ccc(C)cc3)c(=O)c3cc(OC)ccc32)c1	?	0	?	-	79µM	?
CC1Sc2ccc(S(=O)(=O)N3CCC(C(=O)Nc4ccc(Cl)cc4)CC3)cc2NC1=O (configuration not stated)	0	0	0	-	?	48
CCn1cc(C(=O)O)c(=O)c2cc(F)c(N3CCN(S(=O)(=O)c4ccc(Br)cc4)CC3)cc21	0	0	0	0	-	-
O=C(C[n+]1ccccc1Br)c1ccc(Cl)cc1	-	-	-	-	0	-
Oc1ccc(Nc2nc(N3CCCC3)c3ccccc3n2)cc1	0	0	0	?	50µM	34
N#CC(C#N)=C(N)/C(C#N)=C/c1cc(O)c(O)c(O)c1	-	?	-	?	8.9µM	19
O=C1N=c2ccccc2=C1c1sc(Nc2ccc(O)cc2)nc1O	0	?	?	0	?	76
COc1cccc2c1C(=O)c1c(O)c3c(c(O)c1C2=O)CC(O)(C(C)=O)CC3OC1CC(N(C)C)C(O)C(C)O1 (configuration not stated)	-	-	-	-	32µM	38
COc1cc(/C=C2\SC(=O)N(CC(=O)Nc3cccc(C)c3)C2=O)cc([N+](=O)[O-])c1O	0	0	0	0	?	76
SMILES	TDP1 block	APE1 inh	BLM inh	RECQ1 helicase	FEN1 inh-1	FEN1 inh-2
O=C(Nc1ccc(S(=O)(=O)O)cc1)c1ccc2c(c1)S(=O)(=O)c1ccccc1C2=O	-	-	-	-	45µM	76
COc1ccc(O)c(/C=N/NC(=S)Nc2cccc(S(=O)(=O)N(C)C)c2)c1	0	0	0	0	0	-
CC(=O)NC[C@@H]1CN(c2ccc(N3CCOCC3)c(F)c2)C(=O)O1	0	-	0	-	-	-
O=C1C[C@@H](O)[C@@H](O)[C@@H]2[C@H]3C(=O)N(c4ccc(F)cc4F)C(=O)[C@@H]3CC[C@H]12	0[21 µM]	0[12.4 µM]	0[12.4 µM]	0[11.5 µM]	-	-
Cc1ccc(C2CC(=O)n3nc(-c4ccc(F)cc4)nc3S2)cc1 (configuration not stated)	-	-	0	-	0	-
COc1cc2c(Cc3ccccc3)cncc2cc1O	-	-	-	-	0	?
NS(=O)(=O)c1cccc(NC(=O)c2cccc(N3C(=O)c4ccccc4C3=O)c2)c1	0	0	-	-	0	-
CCOC(=O)CSc1nnc(-c2cc(OC)c(OC)c(OC)c2)o1	0	0	0	0	0	-
O=c1[nH]c2cnn(-c3ccccc3)c2c(=O)n1O	-	-	-	-	0.5µM	21
COc1ccc(CNCCc2ccc([N+](=O)[O-])cc2)c(OC)c1OC	-	0	0	-	0	-
Cc1c(Br)c(=O)oc2c(Br)c(O)c(O)cc12	0	0	7.9µM	0	28µM	30
N#Cc1ccccc1NC(=O)C(=O)NCC(c1cccnc1)N1CCc2ccccc21 (configuration not stated)	0	-	0	-	0	-
CO[C@@H]1/C=C\CC(=O)N[C@@H](C)C(=O)OC[C@@H](OC)[C@H](C)/C=C\CC(=O)OC[C@H]1C	0[21 µM]	0[12.4 µM]	0[12.4 µM]	0[11.5 µM]	-	-
O=[N+]([O-])c1cccc2cn[nH]c12	0	0	0	0	?	-
S=c1[nH]nc(-c2cc(-c3ccccc3)n[nH]2)n1/N=C/c1c(Cl)cccc1Cl	-	0	0	0	?	?
CN(C)S(=O)(=O)c1cccc(NC(=S)N/N=C/c2ccc(O)c(O)c2O)c1	-	?	0	0	20µM	8.5
